Results as given in publication PMC4336329 (PLoS ONE, 2015).
Hit rate of the full screen: of about 310,000 compounds, about 14,000 (4.5%) showed an effect of 50% or more. Effects have a minus sign here. The sample as a whole holds a higher share of strong results than the screen did.

target: human ether-à-go-go-related gene (hERG) potassium channel (human, UniProt Q12809); assay: primary screen, population patch clamp on CHO cells stably expressing hERG; higher = less effect of the substance
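Further: peak tail current of the secondary pulse compared with the same well before compound.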

Chain of human ether-à-go-go-related gene (hERG) potassium channel (Q12809 whole entry, looked up): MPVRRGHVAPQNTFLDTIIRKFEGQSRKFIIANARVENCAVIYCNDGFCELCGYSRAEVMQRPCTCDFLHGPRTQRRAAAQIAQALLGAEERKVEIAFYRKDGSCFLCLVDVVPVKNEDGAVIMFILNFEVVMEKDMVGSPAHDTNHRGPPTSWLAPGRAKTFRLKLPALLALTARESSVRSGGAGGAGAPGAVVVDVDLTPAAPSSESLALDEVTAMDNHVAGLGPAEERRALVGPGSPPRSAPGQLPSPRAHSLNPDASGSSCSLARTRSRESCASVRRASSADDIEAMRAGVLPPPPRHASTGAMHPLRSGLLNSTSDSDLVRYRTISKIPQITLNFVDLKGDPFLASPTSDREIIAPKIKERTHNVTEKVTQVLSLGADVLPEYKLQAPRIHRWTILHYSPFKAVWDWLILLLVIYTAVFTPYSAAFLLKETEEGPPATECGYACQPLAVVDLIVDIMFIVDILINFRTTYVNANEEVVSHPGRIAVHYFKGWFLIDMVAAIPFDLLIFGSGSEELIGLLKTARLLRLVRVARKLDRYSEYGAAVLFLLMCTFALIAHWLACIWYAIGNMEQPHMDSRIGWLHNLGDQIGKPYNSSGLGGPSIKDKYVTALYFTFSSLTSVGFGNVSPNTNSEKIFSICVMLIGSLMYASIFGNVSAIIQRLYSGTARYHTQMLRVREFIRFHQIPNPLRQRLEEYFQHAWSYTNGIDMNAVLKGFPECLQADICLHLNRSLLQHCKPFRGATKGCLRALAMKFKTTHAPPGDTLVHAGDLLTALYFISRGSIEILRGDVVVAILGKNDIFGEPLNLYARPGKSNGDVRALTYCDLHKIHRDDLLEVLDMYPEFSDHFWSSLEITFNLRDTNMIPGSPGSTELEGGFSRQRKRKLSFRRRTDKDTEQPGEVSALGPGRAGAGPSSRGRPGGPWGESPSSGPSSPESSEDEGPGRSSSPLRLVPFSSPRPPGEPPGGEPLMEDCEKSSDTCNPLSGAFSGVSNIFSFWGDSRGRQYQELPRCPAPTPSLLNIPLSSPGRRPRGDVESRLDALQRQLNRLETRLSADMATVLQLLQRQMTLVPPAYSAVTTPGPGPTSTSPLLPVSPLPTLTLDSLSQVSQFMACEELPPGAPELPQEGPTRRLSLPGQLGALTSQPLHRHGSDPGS

Structure (SMILES) | hERG current change (%, negative = inhibition) at 10uM [%]
O=C(CN1CCN(CCC(=O)Nc2ccccc2F)CC1)Nc1ccc(F)cc1 | -72.6
COc1cccc2c(=O)cc(C)n(CC(=O)Nc3cccc(C)c3)c12 | -59.4
CC(c1ccccc1)C1C(C#N)=C(N)OC2=C1C(=O)CCC2 (stereo not drawn) | -6.39
O=C(NCc1ccc(F)cc1)c1cc2ccccc2o1 | -13.4
Cc1cc(C)cc(NC(=O)NC2CCCCCCC2)c1 | -5.07
COc1ccc(C(=O)Nc2ccc3c(c2)nc(CN2CCN(C(C)=O)CC2)n3C)cc1 | -0.777
CN1C(=O)C(=Cc2cc([N+](=O)[O-])ccc2N2CCCCC2)C(=O)N(C)C1=O | 19.3
CN1CCN(c2nc(N)cc(=O)[nH]2)CC1 | 15.2
O=C(/C=C/c1ccccc1)Nc1cc(S(=O)(=O)N2CCOCC2)ccc1N1CCCC1 | -1.04
CCOC(=O)/C=C/c1ccc2c(c1)S(=O)(=O)N(Cc1ccc(OC)cc1)[C@H]2CC(=O)OCC | -18.2
O=C(COC(=O)c1ccccc1C(=O)c1ccc(Cl)cc1)NCC1CCCO1 (stereo not drawn) | 1.96
CCOC(=O)C(C)Oc1ccc(OCc2ccccc2)cc1 (stereo not drawn) | 20.1
OCCNc1nc(N2CCCC2)nc(N2CCCC2)n1 | -2.85
Cc1ccc(-c2nnc(N3CCN(C(=O)CN4CCOCC4)CC3)c3ccccc23)cc1 | -31.5
CC(=O)Nc1ccc(NC(=O)C(C)OC(=O)C(C)SCC(=O)Nc2ccc(F)cc2)cc1 (stereo not drawn) | 12
C=CCNC(=O)CSc1n[nH]c(-c2cc(Cl)ccc2OC)n1 | 8.25
CCc1noc(C)c1C(=O)Nc1nc(-c2cccs2)cs1 | -57
O=C(NCc1nnc2c3ccccc3c(-c3ccccc3)nn12)c1ccccc1Cl | -78.9
Cc1ccc(S(=O)(=O)NC(CC(=O)NCc2ccco2)c2ccco2)cc1 (stereo not drawn) | -0.749
CCn1c(SCC(=O)Nc2ccccc2OC)nc2ccccc2c1=O | -11.9
CN(C)CCN=Cc1c(O)n(CCC2=CCCCC2)c(=O)[nH]c1=O | -24.2

Structure (SMILES) | hERG current change (%, negative = inhibition) at 10uM [%]
CN(c1ccc(C(=O)N2CCOCC2)cc1)S(=O)(=O)c1ccc(Cl)cc1 | -34.2
CCCn1c(=N)c(C#N)cc2c(=O)n3cccc(C)c3nc21 | -53
Cc1ccccc1C(=O)NC1CCN(CC(=O)NCc2cccs2)CC1 | 6.14
O=C(Nc1ccc(N2CCN(C(=O)c3cccs3)CC2)cc1)c1ccc([N+](=O)[O-])o1 | -25.5
Cn1c(SCC(=O)N/N=C/C=C/c2ccccc2[N+](=O)[O-])nc2ccccc21 | -1.36
CCOC(=O)Cc1csc(NC(=O)c2ccc(S(=O)(=O)N3CCCCC3)cc2)n1 | -42.2
Cc1nnc(SC(C)C(=O)Nc2ncc(Cl)cc2Cl)n1Cc1ccccc1 (stereo not drawn) | -67.8
COc1ccc2nc(C)cc(NCc3cccc(C(F)(F)F)c3)c2c1 | -31.7
CC1(C)CC(NC(=O)c2ccc(-c3ccc([N+](=O)[O-])cc3)o2)CC(C)(C)N1 | -49
CCCNS(=O)(=O)c1ccc(CCC(=O)N2CCN(CC)CC2)cc1 | -1.72
COc1ccc(NS(=O)(=O)c2cccc(C(=O)NCC(c3ccc(OC)cc3)N3CCCC3)c2)cc1 (stereo not drawn) | -46.7
CCN1C(=O)c2ccccc2S(=O)(=O)c2ccc(C(=O)NCCCN(CC(C)C)CC(C)C)cc21 | -12.7
CCc1ccc(CN(C)Cc2nc(Cc3cccc(C(F)(F)F)c3)no2)nc1 | -28.1
COc1ccc(S(=O)(=O)NCc2ccncc2)cc1NC(=O)c1ccccc1F | 18.7
S=C(Nc1ccc(Cl)cc1)NC1CC2CCCC(C1)N2C1CCCC1 (stereo not drawn) | -55.5
COc1ccc(CCN(C)C2CCCN(S(C)(=O)=O)C2)cc1OC (stereo not drawn) | -4.36
COc1ccc(C(=O)NCC(=O)OC2CCCCC2=O)cc1 (stereo not drawn) | -13.5
CCOC(=O)C1CCCN(CC(O)COc2ccc(OC)cc2C(C)(C)C)C1 (stereo not drawn) | -61.4
CCN(C(=O)CN1CCN(S(=O)(=O)c2ccccc2C(F)(F)F)CC1)c1c(N)n(Cc2ccccc2)c(=O)[nH]c1=O | 13.6
CCN(CC)S(=O)(=O)c1cccc(NC(=O)COc2ccc(C#N)cc2OC)c1 | -72.4
COc1cccc(N2CCN(Cc3nc(N)nc(Nc4ccccc4)n3)CC2)c1 | -68

Structure (SMILES) | hERG current change (%, negative = inhibition) at 10uM [%]
CN1CCN(C(=O)/C=C/c2cccc(Cl)c2)CC1 | -6.45
O=C(Nc1nc2n(n1)C(c1ccc(F)cc1)CC(c1ccccc1)N2)c1ccco1 (stereo not drawn) | -57.4
CSCCC(NC(=O)c1ccccc1Cl)C(=O)N1CCCCCCC1 (stereo not drawn) | -6.4
COc1ccc(NS(=O)(=O)c2ccc(N3CCOCC3)c(NC(=O)c3ccco3)c2)cc1 | 30.3
COc1ccc(S(=O)(=O)Nc2cc(C(C)C)c(O)cc2C)cc1 | -2.38
O=C(NCc1cccs1)C1CCN(S(=O)(=O)c2ccccc2F)CC1 | 10.4
Cc1ccc(-n2cc(CNC(C)Cn3cncn3)c(-c3ccc(F)cc3)n2)cc1 (stereo not drawn) | -60.7
CC1(C)CC(=O)CC(C2(O)C(=O)N(Cc3ccccc3)c3ccccc32)O1 (stereo not drawn) | 7.55
Cc1nn(C(C)C)c(C)c1CN1CCCC(CCC(=O)NCc2ccccc2F)C1 (stereo not drawn) | 0.286
Cc1ccc(S(=O)(=O)NCC(=O)OCC(=O)c2cccs2)cc1 | 0.259
C=CCn1c(SCC(=O)Nc2c(C)cccc2C)nnc1-c1cnccn1 | -2.77
CC1CCN(c2ccc3c(c2)S(=O)(=O)c2ccccc2C3=O)CC1 | 7.82
CCN1CCN(c2nc(Nc3cccc(F)c3)nc(N)c2[N+](=O)[O-])CC1 | -62.6
COc1cccc(OCc2cc(C(=O)N3CCN(C(=O)c4ccco4)CC3)no2)c1 | -51.7
CCOC(=O)CSc1nc2sc3c(c2c(=O)[nH]1)CC(C)(C)OC3 | 0.154
CCC(C)c1ccc(NC(=O)CSc2nncn2N)cc1 (stereo not drawn) | -27.5
COc1ccc(N(CC(=O)Nc2ccccc2C(=O)N2CCCC2)S(C)(=O)=O)cc1 | 27.7
COCc1nnc(NC(=O)c2cccc(NC(=O)c3ccccc3)c2)s1 | -8.59
CCN(C(=O)COc1ncnc2sccc12)c1ccccc1 | 63.8
CC(C)c1c(C(=O)N/N=C/c2ccsc2)nnn1-c1nonc1N | 23.8
Cc1cc2nc(-c3ccc(SCC(=O)Nc4ccc(S(=O)(=O)N5CCCC5)cc4)nc3)[nH]c2cc1C | 8.52

Structure (SMILES) | hERG current change (%, negative = inhibition) at 10uM [%]
CN(C)/C=C1\N=C(c2ccccc2)OC1=O | 3.09
COc1ccc(NC(=O)C2(c3ccc(NC(=O)c4ccc(OC)cc4)cc3)CCCC2)cc1 | -9.88
CCN(CC)c1ccc(/C=N/NC(=S)NCc2ccccc2)c(O)c1 | 12
Cc1ccc(C(=O)N2CCN(c3ccccn3)CC2)cc1 | -14.3
COc1ccc(CCNC(=O)C(=O)NCc2ccc(C)cc2)cc1OC | -1.57
CCCN(C(=O)CSCc1ccccc1C)c1c(N)n(Cc2ccccc2)c(=O)[nH]c1=O | -4.64
COc1ccc(CNC(=O)C(=O)NCc2cccnc2)cc1 | -6.16
Cc1ccc(S(=O)(=O)N(CC(O)CN2CCOCC2)c2cccc([N+](=O)[O-])c2)cc1 (stereo not drawn) | -34.5
CC[C@]12CCCN3CCc4c(n(c5ccccc45)C(=O)C1)C32 (stereo partly drawn) | -65.7
Cl.O=C(CCCN1CCC(c2ccccc2)C1)c1ccc2c(c1)OCCO2 (stereo not drawn) | -70.3
Cc1ccc(CSC2=Nc3ccccc3C3=NC(CC(=O)NCc4ccco4)C(=O)N23)cc1 (stereo not drawn) | -51.8
Cc1ccc(SCC(=O)Nc2cccc(C(=O)NC(C)(C)C)c2)cc1 | 4.17
COC(=O)CN(C)C(=O)CC1C(=O)NCCN1CC(C)(C)C (stereo not drawn) | 22.8
Cc1c(N/C(=N/S(=O)(=O)c2ccc(F)cc2)c2ccccc2)c(=O)n(-c2ccccc2)n1C | 0.39
CCOC(=O)c1sc(NC(=O)CCN2CC(C)OC(C)C2)c(C(=O)OCC)c1C.O=C(O)C(=O)O (stereo not drawn) | 13.9
O=C1N(c2ccc(Cl)c(Cl)c2)CN(Cc2ccccc2)CN1n1cnnc1 | -25.9
CC1CCN(CC(O)COc2cccc(F)c2)CC1 (stereo not drawn) | -24.8
Cc1cccn2c(CN3CCSCC3)c(C(=O)N3CCOCC3)nc12 | 0.407
CCOC(=O)C1CCN(S(=O)(=O)c2c(C)noc2C)CC1 | -37.9
O=C(CSc1nn(-c2ccc(F)cc2)c(=S)s1)NC(=O)NCc1ccco1 | 2.66
COC(C(=O)Nc1ccnn1C1CCN(Cc2ccc(C)o2)CC1)c1ccccc1 (stereo not drawn) | -2.65
